Data taken from PubChem BioAssay.
Activity calls are given as the source filed them.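 How the source made its calls: active means normalized viability below 100% at a tested concentration; inactive means the rest.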

Test: drug combination growth inhibition, ovarian cancer – cell-based, oncology-focused library, rucaparib conditional, profiling panel (AID 1508598)
Details: patient-derived ovarian cancer cells, CellTiter-Glo viability, 144 h; at 0.313 µM; OCI-C5x cells; with rucaparib 10 µM; hits give low values; 100% = cells with rucaparib alone

SMILES	viability
O=c1[nH]cc(F)c(=O)[nH]1	121% (inactive)
CCCCCCNC(=O)n1cc(F)c(=O)[nH]c1=O	133% (inactive)
Cc1ccc(-c2cc(C(F)(F)F)nn2-c2ccc(S(N)(=O)=O)cc2)cc1	117% (inactive)
CN(CCOc1ccc(CC2SC(=O)NC2=O)cc1)c1ccccn1 (stereo not drawn)	110% (inactive)

Same assay, conditions: patient-derived ovarian cancer cells, CellTiter-Glo viability, 144 h; at 0.313 µM; OCI-C5x cells; without rucaparib; hits give low values

SMILES	viability
O=c1[nH]cc(F)c(=O)[nH]1	105% (inactive)
CCCCCCNC(=O)n1cc(F)c(=O)[nH]c1=O	112% (inactive)
Cc1ccc(-c2cc(C(F)(F)F)nn2-c2ccc(S(N)(=O)=O)cc2)cc1	110% (inactive)
CN(CCOc1ccc(CC2SC(=O)NC2=O)cc1)c1ccccn1 (stereo not drawn)	148% (inactive)

Same assay, conditions: patient-derived ovarian cancer cells, CellTiter-Glo viability, 144 h; at 0.313 µM; OCI-P5x cells; with rucaparib 20 µM; hits give low values; 100% = cells with rucaparib alone

SMILES	viability
O=c1[nH]cc(F)c(=O)[nH]1	99.1% (active)
CCCCCCNC(=O)n1cc(F)c(=O)[nH]c1=O	101% (inactive)
Cc1ccc(-c2cc(C(F)(F)F)nn2-c2ccc(S(N)(=O)=O)cc2)cc1	66.1% (active)
CN(CCOc1ccc(CC2SC(=O)NC2=O)cc1)c1ccccn1 (stereo not drawn)	106% (inactive)

Same assay, conditions: patient-derived ovarian cancer cells, CellTiter-Glo viability, 144 h; at 0.313 µM; OCI-P5x cells; without rucaparib; hits give low values

SMILES	viability
O=c1[nH]cc(F)c(=O)[nH]1	100% (inactive)
CCCCCCNC(=O)n1cc(F)c(=O)[nH]c1=O	112% (inactive)
Cc1ccc(-c2cc(C(F)(F)F)nn2-c2ccc(S(N)(=O)=O)cc2)cc1	56.6% (active)
CN(CCOc1ccc(CC2SC(=O)NC2=O)cc1)c1ccccn1 (stereo not drawn)	119% (inactive)

Same assay, conditions: patient-derived ovarian cancer cells, CellTiter-Glo viability, 144 h; at 1.25 µM; OCI-C5x cells; with rucaparib 10 µM; hits give low values; 100% = cells with rucaparib alone

SMILES	viability
O=c1[nH]cc(F)c(=O)[nH]1	145% (inactive)
CCCCCCNC(=O)n1cc(F)c(=O)[nH]c1=O	129% (inactive)
Cc1ccc(-c2cc(C(F)(F)F)nn2-c2ccc(S(N)(=O)=O)cc2)cc1	113% (inactive)
CN(CCOc1ccc(CC2SC(=O)NC2=O)cc1)c1ccccn1 (stereo not drawn)	107% (inactive)

Same assay, conditions: patient-derived ovarian cancer cells, CellTiter-Glo viability, 144 h; at 1.25 µM; OCI-C5x cells; without rucaparib; hits give low values

SMILES	viability
O=c1[nH]cc(F)c(=O)[nH]1	123% (inactive)
CCCCCCNC(=O)n1cc(F)c(=O)[nH]c1=O	128% (inactive)
Cc1ccc(-c2cc(C(F)(F)F)nn2-c2ccc(S(N)(=O)=O)cc2)cc1	124% (inactive)
CN(CCOc1ccc(CC2SC(=O)NC2=O)cc1)c1ccccn1 (stereo not drawn)	131% (inactive)

Same assay, conditions: patient-derived ovarian cancer cells, CellTiter-Glo viability, 144 h; at 1.25 µM; OCI-P5x cells; with rucaparib 20 µM; hits give low values; 100% = cells with rucaparib alone

SMILES	viability
O=c1[nH]cc(F)c(=O)[nH]1	99.6% (active)
CCCCCCNC(=O)n1cc(F)c(=O)[nH]c1=O	95.1% (active)
Cc1ccc(-c2cc(C(F)(F)F)nn2-c2ccc(S(N)(=O)=O)cc2)cc1	109% (inactive)
CN(CCOc1ccc(CC2SC(=O)NC2=O)cc1)c1ccccn1 (stereo not drawn)	101% (inactive)
